In PubChem BioAssay (NCI):
This is part of a sample that, as a whole, favours compounds with a hit. Of some 83,000 tested, about 20% had one in any assay.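 The endpoint reported here, percent growth, reads 100 for growth as untreated, 0 for no net growth and -100 for all cells dead.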 A number with no mark means an inactive call. Active and inactive are the calls of the source. How the source made its calls: active means growth percent below 10; inactive means the rest.

Legend:
Assay in all cases: NCI-60 one-dose screen, 48 h (100 = growth as untreated, 0 = no growth, -100 = all killed)
Conditions in all cases: 10 µM unless noted
NCI-H23 lung = tested on: NCI-H23 lung
NCI-H226 lung = tested on: NCI-H226 lung
NCI-H322M lung = tested on: NCI-H322M lung
HOP-62 NSCLC = tested on: HOP-62 NSCLC
NCI-H460 lung = tested on: NCI-H460 lung
HOP-92 NSCLC = tested on: HOP-92 NSCLC
NCI-H522 lung = tested on: NCI-H522 lung
A549/ATCC NSCLC = tested on: A549/ATCC NSCLC
786-0 renal = tested on: 786-0 renal
COLO 205 colon = tested on: COLO 205 colon

Structure (SMILES): Cc1nc2ccccc2c(/C=C/c2ccccc2)c1C(=O)/C=C/c1ccc(C(F)(F)F)cc1
- growth (NCI-H23 lung): -33.6% (active)
- growth (NCI-H226 lung): -42.2% (active)
- growth (NCI-H322M lung): 2.79% (active)
- growth (HOP-62 NSCLC): -21.9% (active)
- growth (NCI-H460 lung): -71.6% (active)
- growth (HOP-92 NSCLC): -64.8% (active)
- growth (NCI-H522 lung): -1.91% (active)
- growth (A549/ATCC NSCLC): 75.3%
- growth (786-0 renal): -76.4% (active)
- growth (COLO 205 colon): -25.7% (active)

Structure (SMILES): Cc1cccc(NCc2cn(-c3ccc(C(=O)O)cc3)nc2-c2ccc(C(=O)O)cc2)n1
- growth (NCI-H23 lung): 110%
- growth (NCI-H226 lung): 99.8%
- growth (NCI-H322M lung): 105%
- growth (HOP-62 NSCLC): 104%
- growth (NCI-H460 lung): 104%
- growth (HOP-92 NSCLC): 105%
- growth (NCI-H522 lung): 95.8%
- growth (A549/ATCC NSCLC): 104%
- growth (786-0 renal): 102%
- growth (COLO 205 colon): 111%

Structure (SMILES): CN(C(=O)NCc1cccc(F)c1Cl)[C@H](COC(=O)Nc1cc2ccccc2cn1)CC(O)CO (stereo not given in full)
- growth (NCI-H23 lung): 96.5%
- growth (NCI-H226 lung): 92.7%
- growth (NCI-H322M lung): 86.4%
- growth (HOP-62 NSCLC): 64.8%
- growth (NCI-H460 lung): 100%
- growth (HOP-92 NSCLC): 28%
- growth (NCI-H522 lung): 84.5%
- growth (A549/ATCC NSCLC): 80.9%
- growth (786-0 renal): 68%
- growth (COLO 205 colon): 111%

Structure (SMILES): COC(=O)[C@H](C)NC(=O)NC(=O)NC(=O)CI
- growth (NCI-H23 lung): 86.2%
- growth (NCI-H226 lung): 89.2%
- growth (NCI-H322M lung): 103%
- growth (HOP-62 NSCLC): 98.4%
- growth (NCI-H460 lung): 104%
- growth (HOP-92 NSCLC): -21.4% (active)
- growth (NCI-H522 lung): -75% (active)
- growth (A549/ATCC NSCLC): 96.4%
- growth (786-0 renal): 63.9%
- growth (COLO 205 colon): 32%

Structure (SMILES): CC(C)(C)NC(=O)C(OC(=O)c1cccc(Cl)c1)c1ccc(Cl)cc1 (stereo not given)
- growth (NCI-H23 lung): 101%
- growth (NCI-H226 lung): 94.9%
- growth (NCI-H322M lung): 98%
- growth (HOP-62 NSCLC): 80.9%
- growth (NCI-H460 lung): 106%
- growth (HOP-92 NSCLC): 93.8%
- growth (NCI-H522 lung): 71.1%
- growth (A549/ATCC NSCLC): 90.9%
- growth (786-0 renal): 99.2%
- growth (COLO 205 colon): 103%

Structure (SMILES): Cc1cccc2c3c(sc12)C(c1ccc(F)cc1)C(C#N)=C(N)O3 (stereo not given)
- growth (NCI-H23 lung): 21.3%
- growth (NCI-H226 lung): 26.1%
- growth (NCI-H322M lung): 46.4%
- growth (HOP-62 NSCLC): 33.2%
- growth (NCI-H460 lung): 3.07% (active)
- growth (HOP-92 NSCLC): 68.4%
- growth (NCI-H522 lung): 13.6%
- growth (A549/ATCC NSCLC): 22.1%
- growth (786-0 renal): 16.7%
- growth (COLO 205 colon): -37.3% (active)

Structure (SMILES): COc1cc(/C=C/C(=O)/C=C/c2cc(OC)c3c(c2OC)OCO3)c(OC)c2c1OCO2
- growth (NCI-H23 lung): 33.2%
- growth (NCI-H226 lung): 73.9%
- growth (NCI-H322M lung): 56.8%
- growth (HOP-62 NSCLC): 72.8%
- growth (NCI-H460 lung): 23.5%
- growth (HOP-92 NSCLC): 74.1%
- growth (NCI-H522 lung): -15.5% (active)
- growth (A549/ATCC NSCLC): 55.1%
- growth (786-0 renal): 29%
- growth (COLO 205 colon): 13.3%

Structure (SMILES): CCc1cccc2c1S/C(=C/c1ccc(OC)cc1)C2=O
- growth (NCI-H23 lung): 50.1%
- growth (NCI-H226 lung): 85.7%
- growth (NCI-H322M lung): 86.7%
- growth (HOP-62 NSCLC): 45.4%
- growth (NCI-H460 lung): 56%
- growth (HOP-92 NSCLC): 72.2%
- growth (NCI-H522 lung): 42.7%
- growth (A549/ATCC NSCLC): 89%
- growth (786-0 renal): 63.6%
- growth (COLO 205 colon): 105%

Structure (SMILES): CN1CCN(Cc2ccc(NC(=O)c3cncc(C#Cc4cnccc4C#N)c3)cc2C(F)(F)F)CC1
- growth (NCI-H23 lung): 49.2%
- growth (NCI-H226 lung): 40.4%
- growth (NCI-H322M lung): 99.4%
- growth (HOP-62 NSCLC): 76.8%
- growth (NCI-H460 lung): 59.2%
- growth (HOP-92 NSCLC): 36%
- growth (NCI-H522 lung): 66.7%
- growth (A549/ATCC NSCLC): 90.4%
- growth (786-0 renal): 101%
- growth (COLO 205 colon): 24.6%

Structure (SMILES): CCS(=O)(=O)c1ncnc2nc[nH]c12
- growth (NCI-H23 lung): 111%
- growth (NCI-H226 lung): 94.2%
- growth (NCI-H322M lung): 106%
- growth (HOP-62 NSCLC): 93.5%
- growth (NCI-H460 lung): 105%
- growth (HOP-92 NSCLC): 77.1%
- growth (NCI-H522 lung): 65.4%
- growth (A549/ATCC NSCLC): 89.4%
- growth (786-0 renal): 95%
- growth (COLO 205 colon): 102%

Structure (SMILES): CCCCCCNC(=O)Oc1ccc(/C(=C(\C)c2ccc(Cl)cc2)c2ccc(OCCCN(C)C)cc2)cc1
- growth (NCI-H23 lung): 80.5%
- growth (NCI-H226 lung): 110%
- growth (NCI-H322M lung): 81.7%
- growth (HOP-62 NSCLC): 97%
- growth (NCI-H460 lung): 32.7%
- growth (HOP-92 NSCLC): 58.6%
- growth (NCI-H522 lung): 83.7%
- growth (A549/ATCC NSCLC): 63.5%
- growth (786-0 renal): 56.8%
- growth (COLO 205 colon): 23.8%

Structure (SMILES): O=C1NC(=O)C(Cn2cnc3ccccc32)N1 (stereo not given)
- growth (NCI-H23 lung): 98.4%
- growth (NCI-H226 lung): 103%
- growth (NCI-H322M lung): 99%
- growth (HOP-62 NSCLC): 102%
- growth (NCI-H460 lung): 101%
- growth (HOP-92 NSCLC): 97.4%
- growth (NCI-H522 lung): 95.9%
- growth (A549/ATCC NSCLC): 97.8%
- growth (786-0 renal): 99.2%
- growth (COLO 205 colon): 107%
